Data from PubChem BioAssay (Tox21).
Inconclusive results are not listed. Active and inactive are the calls of the source. Unless noted, the call rests on the fitted dose curve.

Target: Thyrotropin receptor (Homo sapiens) (UniProt P16473)
Assay: qHTS assay to identify small molecule antagonists of the thyroid stimulating hormone receptor (TSHR) signaling pathway (AID 1259385); further: nearly all actives have a fitted effect of over 20% in size
Settings: TSHR-HEK293 cAMP HTRF, TSH-stimulated antagonist mode; series mostly up to 92.4 µM; activity change, negative = inhibition: at the top concentration
How it was run: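 TSHR-HEK293 cells (800/well) plated 18 h, then compounds with Ro20-1724 and TSH at 1.5 ng/mL final, 30 min at room temperature. cAMP quantified by HTRF (cAMP-d2/anti-cAMP-cryptate, 1 h); 15 concentrations in triplicate.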
On the % scale 0 is the no-effect control and ±100 the full control effect; potency means the concentration at half of the fitted maximal effect.

Chain of Thyrotropin receptor (Homo sapiens) (P16473 whole entry, looked up): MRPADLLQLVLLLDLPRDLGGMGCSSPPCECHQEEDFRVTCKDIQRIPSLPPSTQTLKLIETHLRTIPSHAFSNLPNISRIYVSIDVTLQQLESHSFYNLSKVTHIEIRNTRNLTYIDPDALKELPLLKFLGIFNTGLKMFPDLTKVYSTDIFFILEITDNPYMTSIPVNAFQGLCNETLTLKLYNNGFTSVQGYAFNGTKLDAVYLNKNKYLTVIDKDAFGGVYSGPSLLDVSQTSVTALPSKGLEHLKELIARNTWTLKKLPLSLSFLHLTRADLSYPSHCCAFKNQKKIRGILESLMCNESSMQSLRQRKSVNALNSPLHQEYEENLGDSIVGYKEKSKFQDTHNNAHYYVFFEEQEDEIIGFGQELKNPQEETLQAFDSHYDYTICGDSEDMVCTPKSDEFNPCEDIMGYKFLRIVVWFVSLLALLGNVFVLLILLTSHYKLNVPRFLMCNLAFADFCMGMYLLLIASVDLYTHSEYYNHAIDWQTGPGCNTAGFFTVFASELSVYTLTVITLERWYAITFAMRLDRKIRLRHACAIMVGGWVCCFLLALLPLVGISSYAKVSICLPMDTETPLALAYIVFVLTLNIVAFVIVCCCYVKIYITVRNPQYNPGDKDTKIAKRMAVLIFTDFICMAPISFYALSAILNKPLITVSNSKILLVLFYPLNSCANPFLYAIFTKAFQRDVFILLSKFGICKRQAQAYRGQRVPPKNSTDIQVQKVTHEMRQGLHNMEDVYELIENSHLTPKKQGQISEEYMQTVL

SMILES | activity change, negative = inhibition | Potency
COC(=O)c1nc(Cl)c(Cl)nc1N | 9.48% [at 42.5 µM] (inactive) | –
Cc1c(C)c2c(c(C)c1OC(=O)CCC(=O)OCCO)CC[C@@](C)(CCC[C@H](C)CCC[C@H](C)CCCC(C)C)O2 | 0.67% [at 42.5 µM] (inactive) | –
CN1CC(=O)N2[C@H](c3ccc4c(c3)OCO4)c3[nH]c4ccccc4c3C[C@@H]2C1=O | 0.17% [at 42.5 µM] (inactive) | –
CCOc1ccccc1O[C@H](c1ccccc1)[C@H]1CNCCO1 | -5.15% [at 42.5 µM] (inactive) | –
O=C=Nc1cccc(C(F)(F)F)c1 | -3.28% (inactive) | –
COc1cc(Nc2c(C#N)cnc3cc(OCCCN4CCN(C)CC4)c(OC)cc23)c(Cl)cc1Cl | – | 13.3 µM (active)
CC(CN(C)C)C(C)(O)Cc1ccc(Cl)cc1 (centres undefined) | -6.66% [at 42.5 µM] (inactive) | –
CCOC(=O)c1ccc(O)c(O)c1 | 2.43% [at 42.5 µM] (inactive) | –
OC1(c2ccccc2)CCNCC1 | 3.19% [at 42.5 µM] (inactive) | –
CC(C)C[C@H](NC(=O)[C@H](CCc1ccccc1)NC(=O)CN1CCOCC1)C(=O)N[C@@H](Cc1ccccc1)C(=O)N[C@@H](CC(C)C)C(=O)[C@@]1(C)CO1 | -0.206% [at 42.5 µM] (inactive) | –
COC(=O)C1=C(C)NC(C)=C(C(=O)O[C@@H]2CCCN(Cc3ccccc3)C2)[C@@H]1c1cccc([N+](=O)[O-])c1 | -0.0708% [at 42.5 µM] (inactive) | –
CO/N=C(/C(=O)N[C@@H]1C(=O)N2C(C(=O)O)=C(COC(N)=O)CS[C@H]12)c1ccco1 | -0.37% (inactive) | –
Oc1c(I)cc(I)c2cccnc12 | 0.348% [at 42.5 µM] (inactive) | –
CC1(CN2CCC(n3c(=O)[nH]c4ccccc43)CC2)OCc2ccccc2-n2cccc21 (centres undefined) | -9.87% [at 42.5 µM] (inactive) | –
OC[C@H]1O[C@@H](n2cnc3c(=S)nc[nH]c32)[C@H](O)[C@@H]1O | -2.04% [at 42.5 µM] (inactive) | –
CCCCCCCCCI | -0.782% (inactive) | –
O=C1NC(=O)c2cc([N+](=O)[O-])ccc21 | 8.37% (inactive) | –
Cc1cc2c(OCC(CNC(C)(C)C)OC(=O)c3ccccc3)cccc2[nH]1 (centres undefined) | 5.37% [at 42.5 µM] (inactive) | –
CCOc1ccc(Cc2nccc3cc(OCC)c(OCC)cc23)cc1OCC | -6.94% [at 42.5 µM] (inactive) | –
C[C@@]12CCC[C@H]1[C@@H]1CC[C@H]3C[C@@H](O)CC[C@]3(C)[C@H]1CC2 | 2.2% [at 42.5 µM] (inactive) | –

SMILES | activity change, negative = inhibition | Potency
Cc1[nH]cnc1CN1CCc2c(c3ccccc3n2C)C1=O | 3.3% [at 42.5 µM] (inactive) | –
O=c1c(O)c(-c2ccc(O)cc2)oc2cc(O)cc(O)c12 | – | inactive
O=C(O)c1cccc(-c2noc(-c3ccccc3F)n2)c1 | -9.29% [at 42.5 µM] (inactive) | –
C=C(C)[C@@H]1CCC2=CCC[C@@H](C)[C@]2(C)C1 | 3.06% (inactive) | –
Cc1cccc(O)c1N | -1.07% (inactive) | –
Cc1ccccc1N=C(N)Nc1ccccc1C | -0.981% (inactive) | –
O=[N+]([O-])c1cc(C2CCCCC2)c(O)c([N+](=O)[O-])c1 | -1.85% (inactive) | –
O[C@@H]1CO[C@H]2[C@@H]1OC[C@@H]2O | -0.33% [at 42.5 µM] (inactive) | –
CCC(=O)OC | 1.85% (inactive) | –
CC1CC(C)C(=O)C1=O (centres undefined) | 2.16% (inactive) | –
CC(C)(O)c1ccc(CNC(=O)c2cccnc2Oc2ccc3nonc3c2)cc1 | -0.297% (inactive) | –
NC1[C@H]2CN(c3nc4c(cc3F)c(=O)c(C(=O)O)cn4-c3ccc(F)cc3F)C[C@@H]12 (some centres undefined) | -2.88% [at 42.5 µM] (inactive) | –
CC1=C(CC=O)C(C)(C)CCC1 | 7.05% (inactive) | –
CC(=O)NC1(c2cccc(F)c2)CCN(CC[C@@]2(c3ccc(Cl)c(Cl)c3)CN(c3ccccc3)C(=O)CO2)CC1 | -0.848% (inactive) | –
O=C(CCc1ccc(O)cc1)c1c(O)cc(O)cc1O | -0.32% (inactive) | –
C[C@@H](O)[C@H]1C(=O)N2C(C(=O)O)=C([C@H]3CCCO3)S[C@H]12 | 2.66% [at 42.5 µM] (inactive) | –
O=c1cc(-c2ccccc2)oc2cc(O)cc(O)c12 | -1.49% (inactive) | –
O=C(OC(=O)c1ccccc1)c1ccccc1 | -1.15% (inactive) | –
C=CC(C)(CCC=C(C)C)OC(=O)CC(C)C (centres undefined) | 0.113% (inactive) | –
CC=C(Cl)Cl | 7.18% (inactive) | –

Test system: not listed separately
Assay: qHTS assay to identify small molecule agonists of the estrogen receptor alpha (ER-alpha) signaling pathway in the presence of an antagonist - cell viability counter screen (AID 1259386; active means well fitted cell-killing curve with a large enough effect in the repeat runs;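 further: cells exposed to compounds for 22 h at 37 °C before the viability read; nearly all actives have a fitted effect of over 30% in size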)
Settings: VM7Luc4E2 viability, CellTiter-Fluor fluorescence, 22 h; series mostly up to 92.4 µM; activity change, negative = cytotoxicity: at the top concentration
How it was run: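 Viability counter screen using VM7Luc4E2 (full-length ER-alpha, four ERE-luciferase). The cells were treated with compounds alongside ICI-182,780 10.0nM for 22hr, and live-cell protease fluorescence was quantified with CellTiter-Fluor.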

SMILES | activity change, negative = cytotoxicity | Potency
COC(=O)c1nc(Cl)c(Cl)nc1N | 1.55% [at 42.5 µM] (inactive) | –
Cc1c(C)c2c(c(C)c1OC(=O)CCC(=O)OCCO)CC[C@@](C)(CCC[C@H](C)CCC[C@H](C)CCCC(C)C)O2 | -10.9% [at 42.5 µM] (inactive) | –
CCOc1ccccc1O[C@H](c1ccccc1)[C@H]1CNCCO1 | -4.86% [at 42.5 µM] (inactive) | –
O=C=Nc1cccc(C(F)(F)F)c1 | -1.77% (inactive) | –
CC(CN(C)C)C(C)(O)Cc1ccc(Cl)cc1 (centres undefined) | -1.51% [at 42.5 µM] (inactive) | –
OC1(c2ccccc2)CCNCC1 | 0.0924% [at 42.5 µM] (inactive) | –
CC(C)C[C@H](NC(=O)[C@H](CCc1ccccc1)NC(=O)CN1CCOCC1)C(=O)N[C@@H](Cc1ccccc1)C(=O)N[C@@H](CC(C)C)C(=O)[C@@]1(C)CO1 | -14% [at 42.5 µM] (inactive) | –
COC(=O)C1=C(C)NC(C)=C(C(=O)O[C@@H]2CCCN(Cc3ccccc3)C2)[C@@H]1c1cccc([N+](=O)[O-])c1 | -11.9% [at 42.5 µM] (inactive) | –
CO/N=C(/C(=O)N[C@@H]1C(=O)N2C(C(=O)O)=C(COC(N)=O)CS[C@H]12)c1ccco1 | -1.8% (inactive) | –
CC1(CN2CCC(n3c(=O)[nH]c4ccccc43)CC2)OCc2ccccc2-n2cccc21 (centres undefined) | -13.7% [at 42.5 µM] (inactive) | –
OC[C@H]1O[C@@H](n2cnc3c(=S)nc[nH]c32)[C@H](O)[C@@H]1O | 0.463% [at 42.5 µM] (inactive) | –
CCCCCCCCCI | -4.24% (inactive) | –
C=C(C)[C@@H]1CCC2=CCC[C@@H](C)[C@]2(C)C1 | -0.279% (inactive) | –
O=[N+]([O-])c1cc(C2CCCCC2)c(O)c([N+](=O)[O-])c1 | – | 15.3 µM (active)
NC1[C@H]2CN(c3nc4c(cc3F)c(=O)c(C(=O)O)cn4-c3ccc(F)cc3F)C[C@@H]12 (some centres undefined) | 0.198% [at 42.5 µM] (inactive) | –
CC(=O)NC1(c2cccc(F)c2)CCN(CC[C@@]2(c3ccc(Cl)c(Cl)c3)CN(c3ccccc3)C(=O)CO2)CC1 | 0.672% (inactive) | –
C[C@@H](O)[C@H]1C(=O)N2C(C(=O)O)=C([C@H]3CCCO3)S[C@H]12 | 4.34% [at 42.5 µM] (inactive) | –
O=c1cc(-c2ccccc2)oc2cc(O)cc(O)c12 | – | 48.6 µM (active)
C=CC(C)(CCC=C(C)C)OC(=O)CC(C)C (centres undefined) | 0.743% (inactive) | –
